# Screens: PubChem, National Center for Advancing Translational Sciences (NCATS)
# TbPYK inhibitor: T. brucei pyruvate kinase inhibition | TbPYK enzyme, Kinase-Glo Plus ATP luminescence, 45 min | Potency, µM (doses to about 76.8 µM), inactives show at the highest dose activity, negative = inhibition, most hits filed as inhibitors | Q57TT1 | 0.12% of 410,000 active | AID 624173; also: potency is read from the fitted curve at half-maximal effect; % is scaled to controls: 0 for no effect and ±100 for the full control effect; nearly all actives have a fitted effect of over 50% in size
#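 T. brucei PYK with substrate was exposed to pin-transferred compounds across a concentration series, then started with 130 uM ADP (final). After 45 min at room temperature, Kinase-Glo Plus luminescence was read, normalized and curve-fitted.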
# FBPA Giardia inh: blocks Giardia fructose-bisphosphate aldolase activity. A8B2U2. purified Giardia FBPA. Potency, µM (highest dose often 59.6 µM), for inactives: top-dose activity, negative = inhibition, usual class: inhibitors. 0.71% of 290,000 active. AID 2451; also: potency is read from the fitted curve at half-maximal effect; % is scaled to controls: 0 for no effect and ±100 for the full control effect; nearly all actives have a fitted effect of over 55% in size
# Target sequence (A8B2U2 whole entry, looked up): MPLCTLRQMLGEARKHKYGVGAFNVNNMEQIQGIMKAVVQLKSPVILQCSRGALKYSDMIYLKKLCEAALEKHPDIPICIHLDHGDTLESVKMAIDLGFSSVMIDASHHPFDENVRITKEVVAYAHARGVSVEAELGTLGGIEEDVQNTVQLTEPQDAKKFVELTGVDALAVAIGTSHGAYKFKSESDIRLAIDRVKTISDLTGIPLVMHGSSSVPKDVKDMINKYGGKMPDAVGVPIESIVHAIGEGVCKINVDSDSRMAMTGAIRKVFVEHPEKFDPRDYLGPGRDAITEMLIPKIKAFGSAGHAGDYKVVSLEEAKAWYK
#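 Giardia FBPA (40 nM reagent) was preincubated 10 min at RT with compound (up to 57.5 uM final), then substrate plus GAPDH/TPI/NAD/arsenate coupling system with diaphorase/resazurin was added; resorufin fluorescence (525/598 nm) was read after 20 min.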
# CHX counter: affects cycloheximide protein synthesis inhibition readout, counter-screen. cell reporter, cycloheximide protein synthesis inhibition counterscreen. max response, %. 12% of 300,000 active; in the data active = max response mostly above about 13%, no sharp cut-off; inactive = mostly below about 14%; also: read at 38.3 µM for the half of the compounds with a filed dose; 0% is about no effect
# LmPK inh: blocks Leishmania mexicana pyruvate kinase activity; purified LmPK, Kinase-Glo ATP luminescence, 1 h; Potency, µM (highest dose often 57.5 µM), inactives show at the highest dose activity change, negative = inhibition, hits mostly inhibitors; Q27686; 0.37% of 290,000 active; also: potency is read from the fitted curve at half-maximal effect; % is scaled to controls: 0 for no effect and ±100 for the full control effect
#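 In 50 mM imidazole pH 7.2 with 7 mM MgCl2, LmPK (0.1 nM) turned over PEP (0.5 mM) and ADP (0.1 mM) for 1 h at room temperature. Luciferase read-out of ATP.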
# Sm TGR block: inhibitors of Schistosoma mansoni thioredoxin glutathione reductase; AID 485364; purified TGR, DTNB reduction, TNB absorbance 405 nm; Q962Y6; Potency, µM (doses to about 114 µM), inactives show top-dose activity change, negative = inhibition, usual class: inhibitors; 3% of 360,000 active; also: potency is read from the fitted curve at half-maximal effect; % is scaled to controls: 0 for no effect and ±100 for the full control effect; nearly all actives have a fitted effect of over 60% in size
#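 Kinetic colorimetric format: TGR-catalysed, NADPH-driven DTNB reduction monitored via TNB absorbance. Enzyme dispensed at 20 nM; compound exposure 15 min at room temperature before reaction start.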
# Shiga inhibitor: inhibitors of Shiga toxin in Vero cells; AID 2315; Vero cells, Shiga toxin protein synthesis inhibition reporter; inhibition, % at 38.7 µM; 9.2% of 290,000 active; in the data active = inhibition mostly above about 28%, no sharp cut-off; inactive = mostly below about 43%; also: 0% is about no effect
# * hit, by the source's call; i = inactive; ? = inconclusive; . = not tested or not shown; + = active, no number; ! = not confirmed by another sample; [ ] = remark or other dose. Shown is part of a subset that was picked to be rich in hits. Unless noted, calls follow the shape of the dose curve; as a rule, active = well fitted curve in the direction sought with a large enough effect; inconclusive = small, poorly fitted or top-dose-only effect, or another doubt; inactive = no such curve, though single readings can be large; an effect the other way counts as inactive or inconclusive.
SMILES,TbPYK inhibitor,FBPA Giardia inh,CHX counter,LmPK inh,Sm TGR block,Shiga inhibitor
COc1ccc(NC(=O)Cc2ccsc2)cc1S(=O)(=O)N1CCOCC1,0%,.,.,.,-6%,.
COC(=O)N1[C@H]2CC[C@@]3(C)C=C(C)O[C@]1(C)C3c1ccccc12,.,-1%,.,.,.,.
O=C(CSc1ccc(-c2cccnc2)nn1)Nc1ccc(F)cc1F,-2%,.,14,-10%,7.1µM*,-7
CC(=O)Oc1ccc(Cl)cc1/C=C/c1cc(OC(C)=O)c2ccccc2n1,.,-7%,20*,-1%,-21%,34*
O=[N+]([O-])c1ccc(/C=C/C2=NN(c3ccccc3)C(c3ccco3)C2)cc1 (centres undefined),-11%,-10%,15*,-18%,-13%,41
Nc1ccc(-c2nc3ccc(-c4nc5ccccc5o4)cc3[nH]2)cc1,2%,5%,28*,6%,1%,39
CCc1cc(C(=O)Nc2sc(C)c(CC)c2C#N)no1,-1%,.,.,.,-10%,.
CC(=O)N1N=C2c3ccccc3CCC2C1c1ccc(F)cc1 (centres undefined),0%,6%,-1,2%,1%,-9
O=C(O)CN1C(=O)/C(=C/c2ccc(-c3cccc(Cl)c3)o2)SC1=S,.,.,-4,.,.,-5
CCC(=O)N(C)/C=C1\Sc2ccccc2C1=O,6%,.,30*,-6%,-36%,148*
COc1ccccc1C(=O)C1CCCN(C(=O)CN2CCCCC2=O)C1 (centres undefined),-1%,2%,19*,-3%,3%,29
NS(=O)(=O)c1cccc(NC(=O)CCSc2ccccc2Cl)c1,3%,0%,61*,0%,0%,68*
CC/C(=N/NC(=O)c1ccc(Br)o1)c1ccc(Cl)cc1,-3%,0%,39*,-2%,1%,125*
CCOc1ccccc1CNC(=O)C1CCN(c2nnc(-n3c(C)ccc3C)s2)CC1,-3%,.,.,.,?,.
CCCCCn1c(CCCNC(=O)c2cccc(C)c2)nc2ccccc21,-1%,.,.,.,6%,.
CC(C)Oc1ncnc2c1[nH]c1ccccc12,4%,-3%,30*,-6%,20%,39*
COc1ccc(CNc2ccc(-c3ccccc3OC)nn2)cc1,3%,4%,22*,-1%,-2%,26
CCOC(=O)c1ccc(NC(=O)Cn2ncc(Cl)c(Cl)c2=O)cc1,-3%,-1%,-8,-6%,18µM*,-18
CCOC(=O)[C@]12CCC=C1N(Cc1ccccc1)C(=O)[C@H](CC(=O)NCC13CC4CC(CC(C4)C1)C3)C2,1%,.,.,.,.,.
COc1cc2c(cc1OC)C1O[C@](c3ccsc3)(C2)Oc2c1c(=O)oc1ccc(F)cc21,.,2%[12.9 µM],16*,-8%[11.5 µM],?,i
COCCNC(=O)c1ccc(CS(=O)(=O)c2c(Cl)cccc2Cl)o1,-15%,3%,0,-6%,50µM*,-4
COc1ccc(-c2csc(NC(=O)COC(=O)C3=COCCO3)n2)cc1,2%,7%,33*,0%,-15%,53
COC(=O)N1CCC2(CCN(C(=O)Nc3ccc(OC)cc3)CC2)CC1,-6%,-10%,.,.,.,.
CC(C)NC(=O)C(=O)NNC(=O)CCc1ccccc1,-2%,-17%,-5,4%,79%,8
COc1cccc(/C=N/Nc2nc3ccccc3[nH]2)c1O,-2%,-17%,52*,5%,16%,94*
SMILES,TbPYK inhibitor,FBPA Giardia inh,CHX counter,LmPK inh,Sm TGR block,Shiga inhibitor
COc1ccc(Nc2nc3ccccc3n3c(N)nnc23)cc1,-1%,.,.,.,1%,.
COC(=O)N/N=C\c1c(C)nn(-c2ccccc2)c1Cl,-1%,1%,23*,-8%,0%,58*
O=C(NCCC(=O)N1CCN(S(=O)(=O)c2ccccc2Cl)CC1)Nc1ccccc1,1%,.,.,.,-4%,.
Cc1ccc(S(=O)(=O)N2CCN(C(=O)CCCOc3ccc(Cl)cc3C)CC2)cc1,-2%,.,.,.,2%,.
CO[C@@H]1COC(=O)[C@@H](CCSC)NC(=O)C/C=C\[C@@H](C)COC(=O)CCC[C@H]1C,.,1%[12.9 µM],.,.,.,.
CCOC(=O)N1CCN(C(=O)CCl)CC1,-1%,-1%,7,2%,40µM*,26
COc1cc(/C=C2/CC/C(=C/c3ccc(O)c(OC)c3)C2=O)ccc1O,-6%,-20%,11,0%,45µM*,52
N/C(=N\OC(=O)CC1CCCCC1)c1cccc(Br)c1,-2%,.,44*,-2%,-5%,55*
O=C(CCS(=O)(=O)c1cccc2nonc12)NCCc1ccccc1,1%,2%,-1,-11%,?,-2
CC1(C)CC(=O)c2sc(NC(=O)CN3CCOCC3)nc2C1,4%,-22%,-2,3%,5%,-3
COC(=O)c1ccc2[nH]c(CO)c(-c3ccccc3)c2c1,-4%,2%,6,-5%,-35%,3
Cc1[nH]ncc1-c1ccccc1Cl,9%,-9%,-2,7%,26%,-3
COCCn1c(C)cc(C(=O)COC(=O)c2ccc[nH]c2=O)c1C,-17%,4%,2,-5%,2%,24
Fc1ccc(SCCc2ccccn2)cc1,-2%,0%,52*,?,17%,72*
COc1cc2[nH]c(-c3ccc(C)cc3)cc(=O)c2cc1OC,1%,-6%[89.2 µM],29*,-2%,-1%,+!
O=C(/C=C(\O)c1ccccc1)C(=O)NNC(=O)c1ccccc1,-9%,0%,39*,5%,-20%,52*
N#CC1=C2SCN(Cc3ccccc3)CN2C(=O)CC1c1cccs1 (centres undefined),?,?,-5,-5%,-35%,-3
O=C(Cc1cccs1)Nc1cccc([N+](=O)[O-])c1,-3%,-5%,23,2%,.,19
Cc1ccc(N/C=C(/C#N)c2ccsc2)cc1C,1%,-26%,42*,1%,-8%,87*
CCc1cc2c(c(CC)n1)CCC(=O)N2Cc1ccc(-c2ccccc2-c2nn[nH]n2)cc1,.,3%,.,.,.,.
Cc1c(C)c2ccc(OC3CCCCC3=O)cc2oc1=O (centres undefined),-7%,-14%,24*,3%,5%,26
CC(=O)Oc1ccccc1-c1nc(C)nc(N(C)C(C)=O)n1,4%,4%,12*,-13%,2%,38*
O=C1c2ccccc2C(=O)N1OS(=O)(=O)c1ccccc1,.,9%,-3,?,1.3µM*,-10
CC(C)C(=O)NC(=S)Nc1ccccc1N1CCN(C(=O)c2ccc(Cl)cc2)CC1,-5%,-6%,32*,-6%,?,-19
S=c1sc2ccccc2n1CCc1ccncc1,-8%,.,.,.,-14%,.
Cc1cccc(-n2ncc3c2CCCC3NC(=O)CCN2Cc3ccccc3C2=O)c1C (centres undefined),8%,-4%,7,2%,-2%,33
COc1cccc(-c2nnc(SCC(=O)NCc3ccc4c(c3)OCO4)n2Cc2ccco2)c1,?,-3%,-6,14%,45µM*,-6
Cc1noc(Cn2c(=O)c3cc4c(cc3n(CC(=O)Nc3cccc(Cl)c3)c2=O)OCO4)n1,-15%,.,.,.,-11%,.
